Most compounds without a hit are left out; they make up all but 1.4% or so of the library.
GSIS activator = GLuc luminescence reporter in INS-1E cells, primary screen for activators of glucose-dependent secretion of insulin. activation, % at 16.6 µM. INS-1E GLuc reporter insulin secretion, 2-3 h. actives 0.61% (n = 370,000). AID 743287, 2014;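 active means lowest replicate activation of at least 40%, so every replicate reaches that level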;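 further: 0% = median of neutral control wells and 100% = median of IBMX positive control wells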
RAD54 branch = inhibitors of human RAD54 branch migration, primary screen, biochemical, fluorescence, single point | AID 602329, 2012 | DNA repair and recombination protein RAD54-like (Homo sapiens), Q92698 | inhibition, % at 10.4 µM | RAD54 Holliday junction branch migration, FAM/BHQ fluorescence | actives 0.14% (n = 360,000);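 active means mean normalized replicate activity at least 40 and at least half of replicates scoring 40 or more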;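 further: 0% = median of neutral control wells and 100% = median of positive control wells; inhibitors cause a drop in the FAM fluorescence signal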
Target sequence (Q92698 whole entry, looked up): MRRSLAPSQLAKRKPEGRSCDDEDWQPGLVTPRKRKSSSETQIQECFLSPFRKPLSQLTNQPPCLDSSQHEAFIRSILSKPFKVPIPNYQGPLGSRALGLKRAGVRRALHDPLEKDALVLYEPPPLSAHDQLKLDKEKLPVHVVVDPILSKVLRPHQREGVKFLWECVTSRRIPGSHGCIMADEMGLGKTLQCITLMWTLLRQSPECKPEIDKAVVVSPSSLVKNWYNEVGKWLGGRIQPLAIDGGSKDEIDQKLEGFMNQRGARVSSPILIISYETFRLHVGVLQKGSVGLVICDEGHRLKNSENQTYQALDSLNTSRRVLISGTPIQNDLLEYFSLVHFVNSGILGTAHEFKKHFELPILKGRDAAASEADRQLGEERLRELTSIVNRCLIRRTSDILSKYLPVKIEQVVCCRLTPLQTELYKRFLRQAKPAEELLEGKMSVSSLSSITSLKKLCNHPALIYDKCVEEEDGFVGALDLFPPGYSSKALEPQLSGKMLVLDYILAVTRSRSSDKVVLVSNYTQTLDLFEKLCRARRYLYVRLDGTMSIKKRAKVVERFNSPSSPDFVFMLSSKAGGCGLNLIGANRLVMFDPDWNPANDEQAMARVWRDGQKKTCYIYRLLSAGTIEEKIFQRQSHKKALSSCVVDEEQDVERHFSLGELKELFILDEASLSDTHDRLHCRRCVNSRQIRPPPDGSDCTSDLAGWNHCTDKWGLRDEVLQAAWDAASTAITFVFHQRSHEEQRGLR
PGC1a acetyl inh = inhibitors of PGC1a acetylation signal, primary screen, cell-based, U2OS, AlphaScreen, inhibitor mode; AlphaScreen anti-acetyl-lysine; with virally co-expressed GCN5 acetyltransferase; inhibition, % at 15.6 µM; actives 0.17% (n = 350,000); AID 651687, 2012;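 active means every replicate shows inhibition of at least 40%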;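 further: 0% = neutral control wells and 100% = positive control wells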
MLL AF4-AF9 inh = inhibitors of AF4 peptide binding to AF9, primary screen, biochemical, AlphaScreen, biotin-AF4 peptide, FLAG-AF9, single point; Protein AF-9 (Homo sapiens), P42568; inhibition, % at 10 µM; actives 0.47% (n = 350,000); AID 651704, 2012;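 active means every replicate reaching a set inhibition limit, whatever the replicate mean, cut at about 25% in these data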;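 further: 0% = plate neutral control median and 100% = total signal loss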
ERAP1 HTS inh = human ERAP1 aminopeptidase inhibitors, primary screen, biochemical, single point, plate reader; Endoplasmic reticulum aminopeptidase 1 (Homo sapiens), Q9NZ08; recombinant ERAP1, Leu-AMC fluorescence, 60 min; inhibition, % at 10.7 µM; actives 0.15% (n = 340,000);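 active means mean replicate inhibition of at least 30%, or all replicates individually reaching that 30% level; inactive means mean below 30% and not every replicate reaching it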;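 further: 0% = neutral control wells and 100% = L-leucinethiol positive control wells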
RAD52 anneal inh = RAD52 DNA annealing inhibitors, primary screen, biochemical, FRET, single point, set 2; recombinant RAD52 DNA annealing, FRET fluorescence; inhibition, % at 18.7 µM; actives 0.46% (n = 360,000);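 active means every replicate showing at least 50% inhibition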
* = called active by the depositor; ? = inconclusive; . = no result shown; ! = a repeat was not active.

SMILES	GSIS activator	RAD54 branch	PGC1a acetyl inh	MLL AF4-AF9 inh	ERAP1 HTS inh	RAD52 anneal inh
C[n+]1c2n(c3ccccc31)N=C(c1ccc(-c3ccccc3)cc1)CS2	-36	.	-21	19	0	71*
COc1ccc(S(=O)(=O)Nc2cccc3c2O[C@H](CN(C)Cc2ccc(C(=O)O)cc2)[C@H](C)CN([C@@H](C)CO)C3=O)cc1	6	.	11	.	.	.
CN(C)CCOc1ccc(-c2c(-c3ccsc3)sc3ccccc23)cc1	66*	11	.	14	1	13
COc1ccc(N2CCN(CC(O)COC(c3ccc(F)cc3)c3ccc(F)cc3)CC2)cc1 (stereo not drawn)	-37	14	-2	27*	-3	-5
CCOc1ccc(-c2nnc(SCC(=O)N3CCN(c4ccccc4)CC3)o2)cc1	4	11	.	-7	.	-10
O=C(O)C[C@@H]1C=C[C@H](NC(=O)c2ccccc2F)[C@H](CO)O1	10	.	-5	.	.	.
CCCNC(=O)Nc1ccc2c(c1)C(=O)N(C)C[C@@H](OC)[C@@H](C)CN(CC1CCCC1)[C@@H](C)CO2	7	.	3	.	.	.
CCCCCc1cc(=O)oc2c(C(CCN3CCCCC3)c3cc(OC)c(OC)c(OC)c3)c(OC)cc(OC)c12 (stereo not drawn)	59*	17	-27	?	.	47
COCC(=O)N1CCC2(CC1)CN(C(=O)COC)[C@@H](CO)c1c2c2ccc(OC)cc2n1C	26	.	-3	-2	.	.
CC1=CSC2=NC(=O)/C(=C\c3cccn3-c3ccc([N+](=O)[O-])cc3)C(=N)N12	237*	0	8	.	.	.
Clc1cccc(CN2CCC3CC2c2cc(N4CCCCC4)ccc23)c1 (stereo not drawn)	16	1	-8	26*	.	-31
O=C1Cc2cc(S(=O)(=O)N3CCNCC3)ccc2N1	22	.	.	8	4	77*
CCOC(=O)C1=C2c3cc(OC)c(OC)cc3CC(C)(C)N2C(=O)C1=O	45*	8	-18	4	2	-18
COc1ccc(-n2c(SCC(=O)Nc3ccc(C(=O)O)cc3)nnc2-c2cccs2)cc1	.	8	33	.	.	.
Cc1ccc(S(=O)(=O)N2CCN(CC(=O)Nc3ccc([N+](=O)[O-])cc3)CC2)cc1C	-32	.	.	.	.	.
O=C(C1CCCC1)N1CC2(C1)[C@H](c1ccccc1)[C@@H](CO)N2C(=O)c1cccnc1	13	.	7	-2	2	-10
COc1ccc(CCN2C(=O)CC(Cc3ccc(Br)cc3)C2=O)cc1OC (stereo not drawn)	-20	.	.	.	.	.
COCC(=O)N1CC2(C1)[C@@H](c1ccccc1)[C@@H](CO)N2C(=O)c1ccccc1	13	.	.	-4	0	-8
CCN(CC)CCNC(=S)Nc1ccc2nc(N3CCOCC3)cc(C)c2c1	21	2	2	7	1	22
C[C@H]1CCCCO[C@@H](CN(C)Cc2ccc3c(c2)OCO3)[C@@H](C)CN([C@@H](C)CO)C(=O)c2cc(NS(=O)(=O)c3ccc(Cl)cc3)ccc2O1	-9	-1	14	17	-3	55*!
O=C(Nc1ccc2ccccc2c1)c1cccc2ccccc12	71*	-5	-9	-1	1	-8
C[C@@H]1CCCCO[C@H](CN(C)Cc2ccncc2)[C@H](C)CN([C@H](C)CO)C(=O)c2cc(NC(=O)Nc3ccc(C(F)(F)F)cc3)ccc2O1	-16	-16	11	2	1	40
COc1ccccc1-c1cc(-c2ccccc2)nc(SCC(=O)O)c1C#N	-25	1	13	3	42*	-8
C=CCc1ccc(OCCOc2ccc(/C=N/n3cnnc3)cc2OCC)c(OC)c1	61*	-1	-5	.	.	.
CN(C)c1ccc(NC(=O)Nc2nc(C(N)C3CCCCC3)cs2)cc1 (stereo not drawn)	.	6	5	57*	0	0
SMILES	GSIS activator	RAD54 branch	PGC1a acetyl inh	MLL AF4-AF9 inh	ERAP1 HTS inh	RAD52 anneal inh
CNc1nc(-c2c[nH]c3ccccc23)cs1	.	5	-7	.	.	.
CC(=O)N(C)C[C@H]1Oc2c(NS(C)(=O)=O)cccc2C(=O)N(C)C[C@H]1C	3	.	.	.	.	.
COc1ccc(NC(=O)Nc2ccc3c(c2)C(=O)N([C@H](C)CO)C[C@H](C)[C@H](CN(C)Cc2ccccc2)OCCCC[C@H](C)O3)cc1	-17	8	2	8	-1	54*
Cc1ccc(S(=O)(=O)N(C)C[C@H]2OCCCC[C@@H](C)Oc3ccc(NC(=O)CCCN(C)C)cc3C(=O)N([C@@H](C)CO)C[C@@H]2C)cc1	9	6	9	7	-2	50*
Cc1cc(C)nc(N2CCC(C(=O)NCc3ccco3)CC2)n1	.	-11	95*	.	.	.
Cc1cc(-c2nc3ncccc3o2)ccc1NC(=O)CC(C)C	.	-12	8	0	2	-6
CN(C)CC#Cc1ccc([C@@H]2[C@H]3CN(C(=O)CN(C)C)CCCCN3[C@H]2CO)cc1	19	-10	5	-1	2	62*
Cc1ccc(S(C)=O)cc1-n1c(=O)n(Cc2ccccc2)c(=O)c2[nH]cnc21 (stereo not drawn)	11	-3	.	1	-2	14
CCOc1ccc(/C=N/NC(=O)c2cc(-c3ccco3)nc3ccccc23)cc1	69*	.	.	.	.	.
CCOC(=O)/C(C#N)=C/c1ccc(OC)c(OC)c1	.	-7	10	.	.	.
N#CC(C#N)=C1C=CC=CN1/C(=C\c1ccco1)C(=O)c1ccccc1	48	.	.	14	4	-29
COc1cccc(-c2ccc3c(c2)O[C@@H](CN(C)C(=O)C2CCOCC2)[C@@H](C)CN([C@H](C)CO)S3(=O)=O)c1	-4	2	1	0	-1	-2
CCCC#Cc1ccc2c(c1)O[C@@H](CN(C)Cc1ccc3c(c1)OCO3)[C@@H](C)CN([C@H](C)CO)S2(=O)=O	-31	10	-57	-4	1	13
O=C(c1ccccc1)N1CC[C@@H]2[C@H]1c1cc(-c3ccc(F)cc3)ccc1N[C@@H]2CO	-2	-11	4	.	.	.
C[C@@H]1CCCCO[C@@H](CN(C)Cc2ccc3c(c2)OCO3)[C@H](C)CN([C@H](C)CO)C(=O)c2cc(NC(=O)CCC(F)(F)F)ccc2O1	-15	10	2	6	-2	21
C[C@@H]1CN([C@@H](C)CO)C(=O)CCCn2nncc2CO[C@H]1CN(C)Cc1ccccc1O	-1	.	.	-5	1	-11
CNC(=O)C[C@@H]1CC[C@@H]2[C@@H](COc3ccc(NC(=O)c4cccc(OC)c4)cc3C(=O)N2C)O1	5	-4	-2	-6	-1	8
COc1ccc(NC(=O)N(C)C[C@H]2OCCCC[C@H](C)Oc3ccc(NC(=O)C4CCCCC4)cc3C(=O)N([C@H](C)CO)C[C@H]2C)cc1	1	.	.	.	.	.
CO[C@@H]1CN(C)C(=O)c2ccc(NS(=O)(=O)CC(F)(F)F)cc2OC[C@@H](C)N(C(=O)c2ccc3c(c2)OCO3)C[C@H]1C	0	-11	.	-2	0	4
O=C1C=CCCN1C(=O)/C=C/c1cccc(Br)c1	.	.	46*	1	-2	6
